MARV entry inh = Marburg virus entry inhibition; AID 540276; Marburg virus pseudotyped entry inhibition, cell reporter; actives 1.8% (n = 300,000); Potency, µM (highest dose often 37.8 µM), actives largely listed as inhibitors; calls by dose curve; tested in HEK293 cells
CHX counter = affects cycloheximide protein synthesis inhibition readout, counter-screen; max response, %; cell reporter, cycloheximide protein synthesis inhibition counterscreen; actives 12% (n = 300,000); in the data active = max response mostly above about 13%, no sharp cut-off; inactive = mostly below about 14%; also: read at 38.3 µM for the half of the compounds with a filed dose
Shiga inhibitor = inhibitors of Shiga toxin in Vero cells; Vero cells, Shiga toxin protein synthesis inhibition reporter; inhibition, % at 38.7 µM; actives 9.2% (n = 290,000); in the data active = inhibition mostly above about 28%, no sharp cut-off; inactive = mostly below about 43%
Lassa entry inh = Lassa virus entry inhibition | Lassa virus pseudotype entry inhibition, cell reporter | Potency, µM (top dose mostly 37.9 µM), usual class: inhibitors | actives 1.2% (n = 300,000) | AID 540256; calls by dose curve; tested in HEK293 cells; also: nearly all actives have a fitted effect of over 50% in size
Vaccinia mCherry = vaccinia inhibition (mCherry reporter); Potency, µM (doses to about 36.5 µM), usual class: inhibitors; Vaccinia virus mCherry reporter infection, fluorescence; actives 0.63% (n = 310,000); calls by dose curve; tested in A549 cells; also: nearly all actives have a fitted effect of over 35% in size
Vaccinia Venus = inhibitors of vaccinia virus (Venus reporter) | Vaccinia virus Venus reporter expression, fluorescence | Potency, µM (doses to about 36.5 µM), actives largely listed as inhibitors | actives 0.46% (n = 330,000) | AID 720580; calls by dose curve; tested in A549 cells; also: nearly all actives have a fitted effect of over 30% in size
Of the large screens only hits and unclear results are named; the others gave an inactive call. The full list was thinned out, with hits kept by preference.

CCNc1oc(COc2cccc(C)c2)nc1C#N	MARV entry inh inconclusive, CHX counter 23
COc1ccc(NC(=O)c2cccnc2N2CCOCC2)cc1	none (no result: Vaccinia mCherry, Vaccinia Venus)
COc1ccc(C)cc1NC(=O)C(CCSC)NS(=O)(=O)c1ccc2c(c1)oc(=O)n2C (stereo unspecified)	none (no result: MARV entry inh, CHX counter, Shiga inhibitor)
Cc1ccc(-n2[nH]c(C)c(C=Nc3ccc(S(=O)(=O)Nc4nccs4)cc3)c2=O)cc1	none (no result: Vaccinia mCherry, Vaccinia Venus)
CCOC(=O)C1CCCN(C(=O)c2ccc(C(F)(F)F)nc2C)CC1 (stereo unspecified)	none (no result: MARV entry inh, CHX counter, Shiga inhibitor, Lassa entry inh)
CCOC(=O)C1(CC2CCCCO2)CCN(S(=O)(=O)c2ccsc2)CC1 (stereo unspecified)	CHX counter 13 (no result: MARV entry inh, Lassa entry inh, Vaccinia mCherry, Vaccinia Venus)
N/C(=N\OC(=O)Cc1ccc([N+](=O)[O-])cc1)c1cccc(Br)c1	MARV entry inh inconclusive
CC(C)(C)NC(=O)COC(=O)c1ccccc1OCC(=O)Nc1ccc(Br)cc1	MARV entry inh inconclusive, CHX counter 17, Shiga inhibitor 35
CC12CCC(=O)C=C1CCC1C2CCC2(C)C(c3csc(N)n3)CCC12 (stereo unspecified)	MARV entry inh inconclusive, Lassa entry inh 13µM (no result: CHX counter, Shiga inhibitor)
Cn1cnc2cc(NC(=O)COc3ccccc3)ccc21	CHX counter 38.1, Shiga inhibitor 75.8, Lassa entry inh inconclusive
COC(=O)c1ccc(C(C(=O)NCc2ccccc2)N(Cc2cccs2)C(=O)c2cnccn2)cc1 (stereo unspecified)	MARV entry inh inconclusive (no result: Vaccinia mCherry, Vaccinia Venus)
O=C(CN1CC(=O)Oc2ccccc21)OCC(=O)c1cccc(Br)c1	CHX counter 18
CSc1ccc(/C=N/N2CCN(C)CC2)cc1	MARV entry inh inconclusive, CHX counter 29
O=C(NCCO)c1cn(C2CCN(Cc3c(F)cccc3Cl)CC2)nn1	none (no result: MARV entry inh, CHX counter, Shiga inhibitor, Lassa entry inh)
Nc1cccc(-c2cc3ccccc3oc2=O)c1	MARV entry inh inconclusive, Lassa entry inh inconclusive
Cc1cccc(N=C2N=C(N)c3ccccc32)c1	MARV entry inh inconclusive, Lassa entry inh inconclusive (no result: Vaccinia mCherry, Vaccinia Venus)
CC(=O)Nc1cccc(/C(C)=N/NC(=O)c2cc(-c3ccncc3)nc3ccccc23)c1	Lassa entry inh inconclusive
COc1cc(C(=O)Nc2ccc3c(c2)C(=O)c2ccccc2C3=O)cc(OC)c1OC	MARV entry inh inconclusive
O=C(Nc1ccc2oc(-c3cccc(F)c3)nc2c1)c1ccccc1F	none
Cc1cccc(/C=C2\CCC(C3CCCC3)C2=O)c1 (stereo unspecified)	MARV entry inh inconclusive, CHX counter 15
CC(=O)Nc1ccc(SC[C@H](CC(C)C)N2CCN(CCc3ccccc3)CCC2=O)cc1	Vaccinia mCherry inconclusive (no result: MARV entry inh, Lassa entry inh)
N#CCc1cnc2ccccc2n1	CHX counter 18, Shiga inhibitor 69
Cc1ccc(-c2csc3nc(CSc4nnc(-c5ccc(Cl)cc5)n4C)[nH]c(=O)c23)cc1	CHX counter 12.9
C=CCNC(=O)/C(C#N)=C/c1ccc2c(c1)OCCO2	CHX counter 39.5, Shiga inhibitor 85.3
O=C(O)/C=C/C(=O)Nc1ccc(C(=O)c2ccccc2)cc1	none (no result: MARV entry inh, Lassa entry inh, Vaccinia mCherry, Vaccinia Venus)
CC1=CC(=NOC(=O)c2cccc([N+](=O)[O-])c2)C=C(C)C1=O	CHX counter 23
CCCS(=O)(=O)N1CCN(Cc2ccc3c(c2)c2ccccc2n3CC)CC1	MARV entry inh 10µM, Lassa entry inh inconclusive, Vaccinia mCherry inconclusive, Vaccinia Venus inconclusive
CC1(C)OC(C)(C)/C(=C/Nc2ccc(O)cc2)C1=O	none
Cc1cc(C)c(C(=O)CN2C(=O)NC3(CCC(C)CC3)C2=O)cc1C (stereo unspecified)	MARV entry inh inconclusive
Cc1cc2c(s1)c1cnn(Cc3ccc(S(C)(=O)=O)cc3)c(=O)c1n2C	none (no result: MARV entry inh, Lassa entry inh, Vaccinia mCherry, Vaccinia Venus)
C=CCC(=O)NC(C)c1cnn(-c2ccccc2C)c1C (stereo unspecified)	none (no result: MARV entry inh, Lassa entry inh, Vaccinia mCherry, Vaccinia Venus)
O=C(NCc1ccco1)c1ccc(-c2ccccc2Cl)o1	CHX counter 43, Lassa entry inh inconclusive
COc1cc(/C=N/Nc2nc3ccccc3o2)cc(OC)c1O	none (no result: Vaccinia mCherry, Vaccinia Venus)
Cc1ccc2c(c1)c1nc3ccccc3nc1n2C	CHX counter 19 (no result: MARV entry inh, Lassa entry inh, Vaccinia mCherry, Vaccinia Venus)
CCOC(=O)Cn1nc(/C=C/c2ccc(C)cc2)ccc1=O	MARV entry inh inconclusive, Vaccinia Venus inconclusive (no result: Vaccinia mCherry)
Cc1ccccc1C(=O)NNC(=S)NC(=O)c1cccs1	CHX counter 21 (no result: MARV entry inh, Lassa entry inh, Vaccinia mCherry, Vaccinia Venus)
COc1ccc2c(c1)CCc1cnc(-n3ncc(C(=O)NC4CCOC4)c3C3CC3)nc1-2 (stereo unspecified)	none (no result: MARV entry inh, CHX counter, Shiga inhibitor, Lassa entry inh)
O=C(CCC(=O)Nc1ccc(Br)cc1)N/N=C/c1ccc(O)cc1	none (no result: MARV entry inh, Lassa entry inh, Vaccinia mCherry, Vaccinia Venus)
COc1ccc(-c2cc(N3C(=O)Nc4ccccc4N3O)n[nH]2)c(OC)c1	none (no result: MARV entry inh, Lassa entry inh, Vaccinia mCherry, Vaccinia Venus)

Screens (PubChem BioAssay)
